From PubChem BioAssay (NCATS) come the findings set out here.

Unmarked numbers belong to inactive results. Inconclusive results are not listed. Active and inactive are the calls of the source. Calls follow the shape of the dose curve; as a rule, active = well fitted curve in the direction sought with a large enough effect; inconclusive = small, poorly fitted or top-dose-only effect, or another doubt; inactive = no such curve, though single readings can be large; an effect the other way counts as inactive or inconclusive.

In assay [1] the test system is Zika virus NS2B-NS3 protease (unlinked complex). As to the kind of experiment: Primary screen GU Rhodamine qHTS for Zika virus inhibitors: Unlinked NS2B-NS3 protease assay (AID 1347159). Also: % is scaled to controls: 0 for no effect and ±100 for the full control effect; nearly all actives have a fitted effect of over 60% in size. Summed up:
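In dose–response format, inhibition of unlinked protease (25 nM) was measured with 1.5 microM bis-peptide Rhodamine110 substrate. Aprotinin served as the intraplate control.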
(In general: Quantitative high-throughput screening tests each substance at several concentrations.)

Assay [2] concerns Zika virus NS2B-NS3 protease (linked construct). Kind of assay: Primary screen NINDS Rhodamine qHTS for Zika virus inhibitors (AID 1347160). Also: nearly all actives have a fitted effect of over 55% in size. The method in brief:
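Each compound, titrated, sat 15 min with 25 nM linked protease before 1.5 microM Rhodamine110 substrate went in. Fluorescence gain over the next 15 min, in pH 8.0 Tris with Tween 20, gave Hill-fitted curves.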

The target in assay [3] is Calcium and integrin-binding protein 1 (Homo sapiens) (UniProt Q99828). As to the kind of experiment: Primary qHTS for Identification of Calcium Integrin Binding Protein 1 (CIB1) Competitor (AID 1508620).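 Also: GST tagged CIB1 binding a fluorescein labelled alphaIIb integrin peptide tracer; top concentration of the series differs between compounds; % is scaled to controls: 0 for no effect and ±100 for the full control effect.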 Summed up: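 CIB1-GST (1 uM final) and compound incubated 15 min at room temperature before adding FITC-alphaIIb peptide tracer (100 nM final). Competition for binding read by fluorescence polarization (ex 480, em 540) after another 15 min at room temperature.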

In assay [4] the target is Phospholipid hydroperoxide glutathione peroxidase GPX4 (Homo sapiens) (UniProt P36969). Kind of assay: Primary qHTS Assay for Inhibitors of Recombinant Selenoprotein Glutathione Peroxidase 4 (GPX4) (AID 1845192). Also: nearly all actives have a fitted effect of over 65% in size. Also: potency is read from the fitted curve at half-maximal effect. Summed up: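 NADPH consumption followed by fluorescence at 340/450 nm, t=0 and after 15 min at room temperature. Reaction started with cumene hydroperoxide (0.5 mM final) after 30 min compound–GPX4 preincubation; final 200 nM GPX4, 100 nM GR, 1 mM GSH, 0.5 mM NADPH.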

In assay [5] the target is Luciferin 4-monooxygenase (Photinus pyralis) (UniProt P08659). As to the kind of experiment: Primary firefly luciferase (FLuc) qHTS assay for identification of artifact compounds. (AID 1845220). Also: nearly all actives have a fitted effect of over 60% in size. Conditions: outcome: dose series up to 54.1 µM unless noted. The method in brief: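 Cell-free, 1536-well qHTS. Buffer pH 7.6 with 0.01% Tween-20 and 0.05% BSA; 10 uM D-luciferin, 10 uM ATP; 10 nM P. pyralis luciferase; luminescence after 5 min.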

Assay [6] can be described thus: Primary fluorescence-based thiol-reactive (MSTI) qHTS assay for identification of artifact compounds. (AID 1845221). Also: nearly all actives have a fitted effect of over 65% in size. Also: potency is read from the fitted curve at half-maximal effect. Summed up: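 MSTI probe at 4 uM final in 2% DMSO/PBS pH 7.4; compounds, 1 h at room temperature in dark. Fluorescence Ex/Em 525/598 nm, normalised to Acetyl-MSTI and MSTI, fitted to 4-parameter Hill.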
Assay [7] concerns Nanoluciferase (engineered Oplophorus gracilirostris luciferase). Kind of assay: Primary Nanoluciferase (NLuc) qHTS assay for identification of artifact compounds. (AID 1845222).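 Also: 0% = DMSO and -100% = no enzyme.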 Summed up:
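Compounds are pinned into diluted (1:55) conditioned medium of NLuc-expressing S16 cells and held 15 min at room temperature protected from light. Nano-Glo substrate follows, and luminescence is read 5 min later.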

Assay [8] has as its system CRL-7250. As to the kind of experiment: Cytotoxic Profiling of Annotated Libraries Using Quantitative High-Throughput Screening (AID 1296008). Also: nearly all actives have a fitted effect of over 60% in size. Also: potency is read from the fitted curve at half-maximal effect. As to max response: % is scaled to controls: 0 for no effect and ±100 for the full control effect. The settings on record: Five cell lines viability, CellTiter-Glo ATP luminescence, 48-72 h; max response: hits give low values. Summed up: (§1)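 Cytotoxicity was measured as CellTiter-Glo ATP luminescence, read after 10 min at room temperature. Compound treatment of the cells lasted 48 or 72 hr at 37 degrees Celsius in a qHTS format.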
A general note: Cellular ATP, detected with luciferase, serves as a proxy for viable cell number.

Assay [9] concerns NIH3T3. Described as above. Conditions: Five cell lines viability, CellTiter-Glo ATP luminescence, 48-72 h; max response: hits give low values. The method in brief:
as §1

The subject of assay [10] is C33A. Kind of assay: Primary qHTS to identify gynecologic anti-cancer compounds using libraries of approved drugs and bioactive compounds (AID 1345084). Also: nearly all actives have a fitted effect of over 55% in size. Also: potency is read from the fitted curve at half-maximal effect. Conditions: Gynecologic cancer cell panel viability, ATPlite luminescence, 48 h; series mostly up to 57.5 µM. Summed up: (§2)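 Cells, 1,000 per well, plated 16 h, then exposed 48 h at 37 C to compounds. Viability by ATPlite luminescence after 15 min at room temperature.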

For assay [11], the system named is CAOV3. The assay is described as above. Conditions: Gynecologic cancer cell panel viability, ATPlite luminescence, 48 h; series mostly up to 57.5 µM. Summed up:
as §2

Assay [12] has as its system CASKI. Described as above. Conditions: Gynecologic cancer cell panel viability, ATPlite luminescence, 48 h; series mostly up to 57.5 µM. The method in brief:
as §2

In assay [13] the test system is Es-2. Described as above. The settings on record: Gynecologic cancer cell panel viability, ATPlite luminescence, 48 h; series mostly up to 57.5 µM. Summed up:
as §2

Assay [14] concerns Hek293T. The assay is described as above. The settings on record: Gynecologic cancer cell panel viability, ATPlite luminescence, 48 h, control line for the selectivity index; series mostly up to 57.5 µM. The method in brief:
as §2

For assay [15], the system named is JEG-3. The description is as above. The settings on record: Gynecologic cancer cell panel viability, ATPlite luminescence, 48 h; series mostly up to 57.5 µM. The method in brief:
as §2

Assay [16] concerns OV90. The assay is described as above. The settings on record: Gynecologic cancer cell panel viability, ATPlite luminescence, 48 h; series mostly up to 57.5 µM. Summed up:
as §2

Assay [17] relates to PA-1. The description is as above. The settings on record: Gynecologic cancer cell panel viability, ATPlite luminescence, 48 h; series mostly up to 57.5 µM. Summed up: as §2
In assay [18] the test system is Tov-21-G. Described as above. The settings on record: Gynecologic cancer cell panel viability, ATPlite luminescence, 48 h; series mostly up to 57.5 µM. Summed up: as §2
The test system of assay [19] is Tov112D. The description is as above. The settings on record: Gynecologic cancer cell panel viability, ATPlite luminescence, 48 h; series mostly up to 57.5 µM. The method in brief: as §2
Assay [20] concerns the target Glutathione peroxidase 1 (Homo sapiens) (UniProt P07203). Kind of assay: Primary qHTS Assay for Inhibitors of Recombinant Selenoprotein Glutathione Peroxidase 1 (GPX1) (AID 1845191). Also: nearly all actives have a fitted effect of over 65% in size. The method in brief:
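NADPH consumption tracked by fluorescence at 340/450 nm between t=0 and t=15 min, room temperature. Final mix: 10 nM GPX1, 100 nM glutathione reductase, 1 mM GSH, 0.5 mM NADPH, 0.5 mM cumene hydroperoxide, 0.01% BSA; 30 min compound–enzyme preincubation.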

Sequence of Glutathione peroxidase 1 (Homo sapiens) (P07203 whole entry, looked up): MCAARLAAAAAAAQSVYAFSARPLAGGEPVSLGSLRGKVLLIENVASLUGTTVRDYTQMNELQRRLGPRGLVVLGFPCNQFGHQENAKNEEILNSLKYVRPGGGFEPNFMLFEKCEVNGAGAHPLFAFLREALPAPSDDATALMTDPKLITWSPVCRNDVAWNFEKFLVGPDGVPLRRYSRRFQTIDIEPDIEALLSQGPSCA
Sequence of Phospholipid hydroperoxide glutathione peroxidase GPX4 (Homo sapiens) (P36969 whole entry, looked up): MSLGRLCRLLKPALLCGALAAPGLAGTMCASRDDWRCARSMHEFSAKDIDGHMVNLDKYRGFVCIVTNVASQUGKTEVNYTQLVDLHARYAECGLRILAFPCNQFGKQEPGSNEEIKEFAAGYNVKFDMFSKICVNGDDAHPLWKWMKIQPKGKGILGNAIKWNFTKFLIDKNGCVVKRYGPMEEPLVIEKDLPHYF
Sequence of Calcium and integrin-binding protein 1 (Homo sapiens) (Q99828 whole entry, looked up): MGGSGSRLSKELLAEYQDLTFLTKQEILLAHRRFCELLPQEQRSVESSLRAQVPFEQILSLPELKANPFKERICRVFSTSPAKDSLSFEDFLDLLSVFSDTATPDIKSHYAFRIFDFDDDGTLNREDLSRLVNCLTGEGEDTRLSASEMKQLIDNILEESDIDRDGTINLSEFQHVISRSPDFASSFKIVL

Turning to `C=C[C@H]1CN2CCC1C[C@H]2[C@H](O)c1ccnc2ccccc12` (stereo partly drawn), the Potency entry in assay [1], in assay [2], in assay [3], in assay [4], in assay [6] and in assay [7] was “inactive” in each case. Besides, the Potency result in assay [10], in assay [11], in assay [12], in assay [13], in [14] and in assay [15] was “inactive” each time. Besides, the Potency entry in assay [16], in assay [17], in [18] and in assay [19] was “inactive” each time. Also, the result in [5] was inactive. In addition, the max response in assay [8] is -4.97%; in assay [9], -5.71%.

Take `C[C@]12CC[C@@H](O[C@@H]3O[C@H](CO)[C@@H](O)[C@H](O)[C@H]3O)C[C@@]1(O)CCC1C2CC[C@]2(C)[C@@H](C3=CC(=O)OC3)CC[C@]12O` (stereo partly drawn): the Potency entry in [1], in assay [2], in assay [3], in assay [20], in assay [4] and in [7] was “inactive” throughout. Moreover, the molecule was called inactive in assay [5] and in assay [9]. In addition, the Potency in [8] was 126 nM (active); in assay [10], 199 nM (active); in assay [11] it was 501 nM (active); in [13], 355 nM (active); in assay [14], 199 nM (active); in assay [16], 1120 nM (active). The Potency is 355 nM (active) in [17], 178 nM (active) in assay [18] and 112 nM (active) in assay [19].

With `Cc1cccc(NC(=O)NC2N=C(c3ccccc3)c3ccccc3N(CC(=O)c3ccccc3C)C2=O)c1` (stereo not drawn), the Potency entry in assay [2], in [3], in assay [20], in assay [4], in assay [6] and in assay [7] was “inactive” in each case. Further, the Potency entry in assay [10], in assay [12], in assay [13], in assay [14], in assay [15] and in [16] was “inactive” in each case. The Potency result in assay [17], in assay [18] and in assay [19] was “inactive” throughout. Also, the call in assay [5] and in [9] was inactive. In addition, the max response in assay [8] was 0.833%.

`Clc1ccc([C@]23CNC[C@H]2C3)cc1Cl`: the Potency entry in assay [1], in [2], in assay [20], in [4], in [6] and in assay [7] was “inactive” each time. Moreover, the Potency result in [10], in [11], in [12], in assay [13], in assay [14] and in assay [15] was “inactive” in each case. Further, the Potency result in [16], in assay [17], in assay [18] and in assay [19] was “inactive” throughout. Besides, the outcome in [5] was inactive. In addition, the max response was -9.42% in [8] and 1.31% in assay [9].

On to `COc1ccc2[nH]c(-c3ccccc3)c(CCN(C)C)c2c1`, for which the Potency entry in [1], in assay [2], in [3], in assay [20], in assay [7] and in assay [10] was “inactive” throughout. For the same molecule, the Potency entry in assay [11], in assay [12], in assay [13], in assay [14], in [15] and in assay [16] was “inactive” each time. In addition, the Potency entry in [17], in [18] and in assay [19] was “inactive” throughout. In assay [4], the Potency is 16100 nM (active). Moreover, the molecule was called inactive in [5] and in assay [8]. In assay [9], the max response is -23.1%.

As for `CC1CCCC(O)CCC/C=C/c2cc(O)cc(O)c2C(=O)O1` (stereo not drawn), the Potency entry in assay [3], in [4], in assay [7], in assay [11], in [12] and in [13] was “inactive” throughout. Besides, the Potency entry in assay [14], in assay [15], in assay [16], in assay [17], in [18] and in [19] was “inactive” throughout. Further, the outcome in [5] was inactive. For the same molecule, the Potency in assay [6] is 1850 nM (active); in [9], 8050 nM (active). The max response in assay [8] is -5.57%.
